# MPTP block – mitochondrial permeability transition pore inhibitors, primary screen, biochemical, isolated mouse mitochondria, absorbance | inhibition, % at 10 µM | 360,000 tested, 1.4% active | Ca2+ swelling absorbance, 30 min;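 active means inhibition of 50% or more, scaled per plate between neutral and stimulator controls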;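 further: 0% = DMSO wells given calcium and 100% = 1 mM EGTA wells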
# KLK7 zymogen act – proKLK7 zymogen activators, primary screen, biochemical, fluorescence intensity; AID 652039, 2013; Kallikrein-7 (Homo sapiens), P49862; purified proKLK7, EDANS-DABCYL substrate fluorescence; 100% is mature enzyme control, 0% vehicle; activation, % at 7 µM; 370,000 tested, 0.9% active;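 active means activation above the mean of all tested compounds plus 3 SD, computed per campaign excluding outliers beyond control limits, cut at about 13% in these data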
# Target sequence (P49862 whole entry, looked up): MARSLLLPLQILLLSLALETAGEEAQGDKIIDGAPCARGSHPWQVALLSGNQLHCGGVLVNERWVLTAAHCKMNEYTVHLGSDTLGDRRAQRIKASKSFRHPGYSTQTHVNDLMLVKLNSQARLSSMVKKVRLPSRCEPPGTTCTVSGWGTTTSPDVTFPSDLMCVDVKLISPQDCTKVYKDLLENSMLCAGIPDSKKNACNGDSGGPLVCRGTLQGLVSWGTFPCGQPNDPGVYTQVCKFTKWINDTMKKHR
# ADAM10 inh – human ADAM10 inhibitors, primary screen, biochemical, QFRET, HTS | recombinant ADAM10, EDANS/DABCYL FRET peptide cleavage, 3 h | inhibition, % at 7 µM | Disintegrin and metalloproteinase domain-containing protein 10 (Homo sapiens), O14672 | 370,000 tested, 0.62% active;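 active means inhibition above a per-campaign cutoff equal to the mean of compounds falling between control-based bounds plus 3 SD, cut at about 20% in these data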;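 further: 0% = DMSO wells while the 100% control is not disclosed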
# DSG3 Ab inh – inhibitors of pemphigus antibody binding to DSG3, primary screen, biochemical, bead-based, flow cytometry, scFv-GFP. DSG3-coupled beads, scFv-anti-DSG3-GFP binding; stronger effect = lower value. binding (percent of control), % at 10 µM. 310,000 tested, 0.48% active. AID 588358, 2011;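 active means binding more than 3 SD below its plate's average and above zero; inconclusive means below that plate limit but binding exactly zero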;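 further: hits lower antibody fragment binding to DSG3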
# ADAM17 inh – ADAM17 inhibitors, primary screen, biochemical, QFRET. Disintegrin and metalloproteinase domain-containing protein 17 (Homo sapiens), P78536. recombinant ADAM17, EDANS/DABCYL FRET peptide cleavage. inhibition, % at 6.95 µM. 370,000 tested, 0.83% active;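 active means inhibition above the mean of compounds lying between control limits plus 3 SD, set per campaign, cut at about 8.5% in these data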;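 further: 0% = DMSO-only wells as the low control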
# rCAG RNA binder – binders of r(CAG) RNA repeats, primary screen, biochemical, fluorescence | 370,000 tested, 1.3% active | r(CAG) RNA repeat, TO-PRO-1 dye displacement fluorescence | AID 651821, 2012 | inhibition, % at 3 µM;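 active means inhibition above the plate cutoff, the mean of all test compounds on that plate plus 3 SD, cut at about 35% in these data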;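 further: 0% = DMSO alone and 100% = 100 µM mitoxantrone as full dye displacement; higher means more dye released from RNA so lower well fluorescence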
# MPTP counter – fluorescence retest of MPTP screen hits in isolated mitochondria, single concentration | inhibition, % at 10 µM | membrane potential, Rhodamine 123 fluorescence | 5,000 tested, 78% active | shares compounds with MPTP block; in the data active means inhibition above about 22%;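 further: 0% = DMSO vehicle and 100% = positive control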
# MPTP swell DR – mitochondrial permeability transition pore inhibitors, dose response, biochemical, absorbance, uHTS hits; AID 651561, 2012; 780 tested, 58% active; isolated mitochondria swelling; shares compounds with MPTP block; IC50, µM; in the data active means IC50 below about 20 µM
# MPTP counter DR – fluorescent counter-screen in isolated mitochondria, dose response, counter-screen for MPTP inhibitor project, biochemical, fluorescence, uHTS hits. shares compounds with MPTP block. isolated mitochondria counterscreen, fluorescence read-out. IC50, µM. 780 tested, 49% active; in the data active means IC50 below about 80 µM
# Active calls of the source: *; i = inactive; ? = inconclusive; / = no result given. Only some compounds are listed: those with a hit (about 4.7% of all), similar ones and a draw of the others.
SMILES,MPTP block,KLK7 zymogen act,ADAM10 inh,DSG3 Ab inh,ADAM17 inh,rCAG RNA binder,MPTP counter,others
Cc1ccc(Cl)cc1NC(=O)CC(O)(C(F)(F)F)C(F)(F)F,95*,0,0,99,0,-3,93*,
Cc1ccc(CC(=O)NCCCn2ccnc2)cc1,-1,0,-1,90,2,1,/,
COC(=O)[C@@]12CCCCC3=C1N(CCC3)C(=O)[C@H]2CC(=O)NCC1CCCCC1,/,0,3,/,-2,-2,/,
COC(=O)c1ccc(Cn2ccc3ccc(-c4ccc5ccn(C(=O)c6ccccc6)c5c4)cc32)cc1,/,-23,-30,/,-9,13,/,
O=C(c1cnn(C(=O)c2ccco2)c1)c1cc(Cl)cc(Cl)c1O,-1,0,0,96,1,5,/,
c1ccc(CNc2ncnc3scc(-c4cccs4)c23)nc1,72*,0,-5,103,-3,1,57*,
Cc1cccc(NC(=O)c2sc(NC(=O)COc3ccccc3)c(C#N)c2C)c1C,22,0,3,120,1,1,/,
COc1ccc(CCNC(=O)C2CCN(C(=O)c3ccc(Br)cc3)CC2)cc1OC,1,0,-3,97,-8,-8,/,
C[C@H](c1ccccc1)N1C[C@H](COCc2ccccc2)Oc2cc(N3CC[C@H](N(C)C)C3)ccc2S1(=O)=O,2,1,17,/,8,7,/,
CCCCNC(=O)C1(C)CCCCN1C(=O)c1ccc(F)c(C)c1 (stereo not drawn),1,0,2,/,4,0,/,
O=c1[nH]c(C2CCN(S(=O)(=O)c3ccc4c(c3)OCCO4)CC2)nc2c1nnn2Cc1ccccc1,-2,0,4,98,1,9,/,
O=C(N/N=C\c1ccc(Sc2ccccn2)o1)c1cccc(F)c1,-2,2,-38,?,-8,1,/,
Cc1sc2ncnc(N3CCCCC3C)c2c1C (stereo not drawn),60*,0,2,105,-2,-2,54*,
COC(=O)[C@]12C[C@H](CC(=O)N3CCSCC3)C(=O)N(Cc3ccc(Cl)cc3Cl)C1=C[C@H](C(C)C)O[C@@H]2C1CC1,/,0,-2,/,-3,6,/,
Cc1ccc(OCCn2c(Br)nc3c2c(=O)n(C)c(=O)n3C)cc1,82*,0,2,106,-2,-2,60*,
C=CCN1[C@@H](CC(C)C)COc2cccc(NCCCN3CCOCC3)c2S1(=O)=O,/,1,-9,/,-4,-1,/,
COc1ccc(N(CC(=O)Nc2c(C)cccc2C)S(=O)(=O)c2ccccc2[N+](=O)[O-])c(OC)c1,0,-1,16,101,2,8,/,
CC(=O)c1cccc(NS(=O)(=O)c2ccc(N/C=C\C(=O)c3ccc(C)cc3)cc2)c1,106*,-2,-2,106,-7,2,85*,
CC(=O)c1c(O)cc(O)c(C(C)=O)c1O,90*,/,/,100,/,/,106*,
CC1(C(=O)NCc2cccc(C(F)(F)F)c2)CCN1CCc1ccccc1 (stereo not drawn),0,-1,-6,/,0,-4,/,
COc1ccc(NC(=O)Nc2cccc([N+](=O)[O-])c2)cc1Cl,94*,-1,17,103,4,26,80*,
CCOC(=O)c1ccc(NC(=S)NCc2ccco2)cc1,65*,0,2,99,2,2,72*,
COC(=O)C[C@@H]1CC[C@H]2[C@@H](COc3ccc(NC(=O)Nc4ccccc4Cl)cc3C(=O)N2C)O1,/,0,-3,/,-3,3,/,
O=C(N/N=C/c1ccc(Sc2ccccn2)o1)c1cc2ccccc2cc1O,68*,/,/,101,/,/,35*,
CCCN1CCC(NC(=O)Nc2ccc(Br)cc2)CC1,61*,1,-1,85,-1,0,76*,
SMILES,MPTP block,KLK7 zymogen act,ADAM10 inh,DSG3 Ab inh,ADAM17 inh,rCAG RNA binder,MPTP counter,others
COc1ccc(NS(=O)(=O)c2ccc(-c3cnc(C4CC4)o3)cc2)cc1OC,92*,0,3,124,0,6,93*,
Cc1ccc(C(=O)C2CCN(CC(=O)N3CC(C)CC(C)C3)CC2)cc1 (stereo not drawn),/,0,-11,/,1,2,/,
CN(C)CCOC(C1CCCCC1)C1CCCCC1,74*,-1,4,104,-1,3,-3,MPTP swell DR=15*;MPTP counter DR=>80
CSc1cccc(CN2CCC(CO)(Cc3cccc(C(F)(F)F)c3)CC2)c1,72*,1,6,112,-2,-9,-8,MPTP swell DR=5.2*;MPTP counter DR=40*
CCOC(=O)CCc1c(C)c2ccc(OCC(=O)N(CC)CC)c(C)c2oc1=O,0,3,i,103,-200,-11,/,
CCC(C)c1ccc(NC(=O)COc2c(F)c(F)c(C(F)(F)F)c(F)c2F)cc1 (stereo not drawn),83*,0,13,93,5,-6,95*,
CCOC(=O)[C@]12CCCCC/C=C\1N(CCc1ccc(Cl)cc1)C(=O)[C@H]2CC(=O)NCc1ccc(OC)c(OC)c1,/,0,10,/,4,3,/,
CC(=O)OCC(=O)C1(O)CCC2C3CCC4=CC(=O)CCC4(C)C3(F)C(O)CC21C (stereo not drawn),-1,0,-19,93,-2,-1,/,
O=C(c1ccccc1)c1nn(-c2ccccc2)c(=O)cc1-c1ccccc1,1,/,/,/,/,/,/,
COC(=O)c1ccc(NC(=O)Nc2ccc(F)cc2F)cc1,86*,0,14,91,-1,6,96*,
O=C(NCc1cccnc1)Nc1cc(Cl)cc(Cl)c1,85*,-1,-2,106,-6,2,86*,
CCOC(=O)N1CCN(C(=O)CCc2ccc(S(=O)(=O)NC(C)(C)C)cc2)CC1,0,0,-9,90,-3,-8,/,
COC(=O)C[C@@H]1CC[C@H]2[C@@H](COc3ccc(NC(=O)Nc4ccccc4C)cc3C(=O)N2C)O1,/,0,1,/,1,4,/,
CCCCNc1c(-c2cccc(-c3ccc(OC)cc3)c2)nc2ccc(C)cn12,56*,-38,-237,116,-83,1,77*,
Fc1ccc(Nc2nnc(C(F)(F)F)s2)cc1Cl,75*,-1,-4,91,1,0,86*,

# Compound activity deposited in PubChem BioAssay by several laboratories.
